From PubChem
Most compounds without a hit are left out; they make up all but 11% or so of the library.
IMPase inh – qHTS Assay for Identifying the Cell-Membrane Permeable IMPase Inhibitors. Inositol monophosphatase 1 (Rattus norvegicus), P97697. CHO-M1 cells, IP1 accumulation, HTRF TR-FRET ratio. inhibition (IP1 accumulation), % at 46.1 µM. 120,000 tested, under 10 active. AID 901, 2007; active means well fitted curve in the direction sought with a large enough effect in the signal ratio, not every such curve was filed as active; inconclusive means small, poorly fitted or top-dose-only effect, or a change in a side signal; inactive means no such curve, though single readings can be large or run the other way; the % refers to the signal ratio;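 further: cells stimulated with carbachol in lithium chloride buffer; higher means more IMPase inhibition seen as more IP1 and lower FRET ratio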
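Elevated IP1 in lysates lowers TR-FRET signal (665/620 ratio and 620 channel reported). Cells were CHO-M1, given carbachol (50 uM as added) plus 50mM LiCl, pH 7.4, 30 min, 37C; compounds titrated up to 46 uM; AC50 by Hill equation.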
IMPase Li cell – qHTS Assay for Identifying the Cell-Membrane Permeable IMPase Inhibitors: Potentiation with Lithium | CHO-M1 cells, IP1 TR-FRET (IP-One), carbachol + lithium | Potency, µM (top dose mostly 59.4 µM), most hits filed as inhibitors | actives 0.35% (n = 210,000) | AID 1457, 2008; active means well fitted curve in the direction sought with a large enough effect; inconclusive means small, poorly fitted or top-dose-only effect, or another doubt; inactive means no such curve, though single readings can be large; an effect the other way counts as inactive or inconclusive;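 further: IP1 builds up when IMPase is blocked and the TR-FRET signal falls; nearly all actives have a fitted effect of over 50% in size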
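IP1 accumulation measured by competitive TR-FRET in lysed CHO-M1 cells after 30 min compound exposure at 37C, with a small lithium addition to potentiate weak responses. Hill-equation AC50 from ratio and donor-channel data.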
ALDH1A1 inh – qHTS Assay for Inhibitors of Aldehyde Dehydrogenase 1 (ALDH1A1); Aldehyde dehydrogenase 1A1 (Homo sapiens), P00352; Purified ALDH1A1, NADH fluorescence, propionaldehyde substrate; Potency, µM (top dose mostly 75.3 µM), usual class: inhibitors; actives 7.3% (n = 220,000); AID 1030, 2008
ALOX12 inhib – qHTS Assay for Inhibitors of 12-hLO (12-human lipoxygenase) | actives 0.12% (n = 150,000) | Polyunsaturated fatty acid lipoxygenase ALOX12 (Homo sapiens), P18054 | Potency, µM (top dose mostly 57.1 µM), hits mostly inhibitors | purified 12-hLO, xylenol orange hydroperoxide absorbance; active means well fitted curve in the direction sought with a large enough effect; inconclusive means small, poorly fitted or top-dose-only effect, or another doubt; inactive means no such curve, though single readings can be large; an effect the other way counts as inactive or inconclusive; further: nearly all actives have a fitted effect of over 55% in size
Target sequence (P18054 whole entry, looked up): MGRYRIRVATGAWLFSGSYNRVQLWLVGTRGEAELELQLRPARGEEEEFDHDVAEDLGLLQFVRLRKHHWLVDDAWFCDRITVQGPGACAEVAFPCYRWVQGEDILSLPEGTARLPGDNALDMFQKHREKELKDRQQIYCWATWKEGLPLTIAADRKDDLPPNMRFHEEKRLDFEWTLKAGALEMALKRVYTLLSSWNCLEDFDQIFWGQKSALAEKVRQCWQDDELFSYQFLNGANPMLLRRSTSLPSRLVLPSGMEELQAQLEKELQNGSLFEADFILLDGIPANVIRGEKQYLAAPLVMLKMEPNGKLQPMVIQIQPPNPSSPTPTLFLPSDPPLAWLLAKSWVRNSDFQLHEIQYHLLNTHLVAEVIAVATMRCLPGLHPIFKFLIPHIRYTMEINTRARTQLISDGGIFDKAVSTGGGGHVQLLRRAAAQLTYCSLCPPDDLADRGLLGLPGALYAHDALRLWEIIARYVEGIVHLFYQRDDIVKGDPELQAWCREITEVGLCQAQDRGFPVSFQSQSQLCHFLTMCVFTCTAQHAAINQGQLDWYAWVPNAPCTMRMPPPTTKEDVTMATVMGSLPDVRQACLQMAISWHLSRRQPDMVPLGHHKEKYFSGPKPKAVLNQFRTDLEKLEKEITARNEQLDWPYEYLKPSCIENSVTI
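Xylenol orange chromogenic assay: hydroperoxide from 12hLO oxidises Fe(II), giving red-shifted Fe(III)-XO absorbance. Conditions: 150 nM enzyme, 40 uM arachidonic acid, 25 mM Hepes pH 7.0, 0.01% Triton X-100, 30 min, room temperature.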
PNC inhibitor – High Content Assay for Compounds that inhibit the Assembly of the Perinucleolar Compartment. activity change (PNC), negative = inhibition, % at 10 µM. AID 2417, 2010. PC3M PTB-GFP, PNC prevalence imaging, 16 h; active compounds read low. actives 3.1% (n = 140,000);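 active means readout at or below -70, meaning at least 70% loss of cells showing the perinucleolar compartment, a nuclear body marking cancer cells; inconclusive means readout between -30 and a set limit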
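Read-out is percentage of cells bearing a perinucleolar compartment, from automated 20x imaging of fixed, Hoechst-stained PC3M PTB-GFP cells. Cells were seeded 4 h, then exposed 16 h to compound (23 nl of library stock) in duplicate plates.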
HPGD block – qHTS Assay for Inhibitors of HPGD (15-Hydroxyprostaglandin Dehydrogenase); 15-hydroxyprostaglandin dehydrogenase [NAD(+)] (Homo sapiens), P15428; purified HPGD, NADH fluorescence kinetic, PGE2 substrate; Potency, µM, hits mostly inhibitors; actives 4.3% (n = 150,000)
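20 nM HPGD preincubated 15 min at room temperature with compound in 50 mM Tris-HCl pH 8, 0.01% Tween 20. Started with 1 mM NAD+ and 30 uM prostaglandin E2; NADH fluorescence (360/450 nm) read 5 times over 30-s intervals, last minus first.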
Of the large screens only hits and unclear results are named; the others gave an inactive call. Unless noted, the call rests on the fitted dose curve; in most records, active means well fitted inhibition curve with a large enough effect (not every such curve was filed as active); inconclusive means small, poorly fitted or top-dose-only effect, or another doubt; inactive means no such curve, though single readings can be large or run the other way.

COc1cc(C(=O)NC(=S)Nc2ccc([N+](=O)[O-])cc2C)cc(OC)c1OC	ALDH1A1 inh 13µM (no result: IMPase inh)
CC(OC(=O)CN(C)S(=O)(=O)c1ccc(Cl)cc1)C(=O)Nc1ccc(N2CCOCC2)cc1 (stereo not given)	none
CCCCNC(=O)Nc1ccccc1C(=O)NCCC	IMPase inh inconclusive, PNC inhibitor -100
CSC1=N/C(=C\c2ccc(C)o2)C(=O)S1	ALDH1A1 inh 10µM, ALOX12 inhib inconclusive, HPGD block inconclusive
Cc1ccc(C(=O)Nc2ccc3c(c2)OCO3)o1	none
CCCCCOC(=O)CSc1nc2c(c(=O)[nH]c(=O)n2C)n1CCc1ccccc1	ALDH1A1 inh 25µM, HPGD block 25µM
COc1ccc(OC)c(C2=NOC(C(=O)N3CCCc4ccccc43)C2)c1 (stereo not given)	ALDH1A1 inh 11µM
O=C(Nc1ccc(Cl)cc1C(=O)O)c1ccc2c(c1)C(=O)N(Cc1ccco1)C2=O	ALDH1A1 inh 3.8µM, HPGD block inconclusive (no result: IMPase inh)
COCCn1c(C)cc(C(=O)COC(=O)c2ccc([N+](=O)[O-])o2)c1C	ALDH1A1 inh inconclusive (no result: IMPase inh, ALOX12 inhib, PNC inhibitor, HPGD block)
C=CCSC[C@@H]1Nc2cc(Cl)c(S(N)(=O)=O)cc2S(=O)(=O)N1	none (no result: PNC inhibitor)
CCOC(=O)N1CCN(S(=O)(=O)c2cccs2)CC1	none
Cc1ccn2cc(CNC(=O)c3ccc(Br)o3)nc2c1	HPGD block 16µM
c1ccc(CNc2ncncc2-c2ccc3c(c2)OCO3)cc1	ALDH1A1 inh inconclusive (no result: IMPase inh, ALOX12 inhib, PNC inhibitor, HPGD block)
COc1cccc(OCCCn2c(-c3ccc(Cl)cc3)nc3ccccc3c2=O)c1	none (no result: IMPase Li cell, ALDH1A1 inh, ALOX12 inhib, PNC inhibitor, HPGD block)
COc1ccc(C(=O)NC(=S)Nc2ccc3c(c2)Cc2ccccc2-3)cc1	IMPase Li cell inconclusive, ALDH1A1 inh 10µM, PNC inhibitor inconclusive
CC(C)c1nc(=S)c2ccccc2[nH]1	ALDH1A1 inh 14µM, HPGD block inconclusive
CCCC12CN3CC(C)(CN(C1)C3c1ccc3c(c1)OCO3)C2=O (stereo not given)	ALDH1A1 inh 2µM
Cc1ccccc1C(=O)N1CCC(C(=O)Nc2ccc3c(c2)OCO3)CC1	none (no result: IMPase inh)
COc1ccc(C(=O)Oc2c(C)occc2=O)cc1OC	PNC inhibitor inconclusive
C=CCNC(=O)c1cc([N+](=O)[O-])cc2c(=O)[nH]c(Nc3ccc(Cl)c(Cl)c3)nc12	none (no result: IMPase inh, PNC inhibitor)
C=CSc1sc(Cl)c(N(C)C)c1[N+](=O)[O-]	ALDH1A1 inh 7.9µM (no result: IMPase inh, ALOX12 inhib, PNC inhibitor, HPGD block)
COc1cc(NC(=O)C2CCCO2)c(OC)cc1NC(=O)c1ccccc1 (stereo not given)	none
CC(=O)N1CCC2(CC1)CCN(c1ccccc1)CC2	none (no result: IMPase inh, PNC inhibitor)
NC(C(=O)O)(c1ccc(P(=O)(O)O)cc1)C1CC1 (stereo not given)	none (no result: IMPase inh, ALOX12 inhib, PNC inhibitor, HPGD block)
CCOC(=O)CNC(=O)CSc1nc2cccnc2n1C1CCCCC1	PNC inhibitor -93
O=C(c1ccco1)N1CCN(C(c2ccccc2)c2nnnn2Cc2cccs2)CC1 (stereo not given)	ALDH1A1 inh 2.2µM
CCCCNC(=S)Nc1cc([N+](=O)[O-])ccc1C	HPGD block 14µM (no result: IMPase inh)
Cc1cccc(Nc2nc(NCc3ccco3)nc(N)c2[N+](=O)[O-])c1	none (no result: IMPase inh, IMPase Li cell, ALOX12 inhib, PNC inhibitor, HPGD block)
O=C(CNC(=O)c1ccc(Oc2ccccc2)cc1)OC1CCCCC1=O (stereo not given)	ALDH1A1 inh 22µM
NC(N)=N/N=C\c1ccc(O)c(C(=O)O)c1	ALDH1A1 inh inconclusive, HPGD block inconclusive (no result: IMPase inh, PNC inhibitor)
COC(=O)c1ccc(C2c3c(oc4ccccc4c3=O)C(=O)N2c2nc(C)c(C(=O)OC)s2)cc1 (stereo not given)	none (no result: IMPase Li cell, ALDH1A1 inh, ALOX12 inhib, PNC inhibitor, HPGD block)
O=C(CNCCC1=CCCCC1)Nc1ccccc1N1CCCCC1	ALDH1A1 inh 9.5µM, ALOX12 inhib inconclusive, HPGD block inconclusive
O=C(COc1ccc(Cl)cc1[N+](=O)[O-])N/N=C/c1cccs1	none (no result: IMPase inh, ALOX12 inhib, PNC inhibitor, HPGD block)
C=C(C)C(=O)NNc1ccccc1	ALDH1A1 inh 22µM (no result: IMPase inh, ALOX12 inhib, PNC inhibitor, HPGD block)
CCC1=C2CC[C@H]3C(=O)N(CC(=O)OC)C(=O)[C@H]3[C@H]2[C@@]2(C)C(=O)N(Cc3ccccc3)C(=O)N2C1=O	none (no result: IMPase inh, PNC inhibitor)
CC(C)c1ccccc1NC(=O)c1ccc(CN(c2ccccc2)S(=O)(=O)c2ccccc2)cc1	PNC inhibitor inconclusive (no result: IMPase inh)
Cc1ccc(C)c(NC(=S)NNC(=O)c2csc3c2CCC(C)C3)c1 (stereo not given)	ALDH1A1 inh 10µM, ALOX12 inhib inconclusive, PNC inhibitor -113
CCOc1ccccc1-n1c(SCC(=O)NC)nnc1-c1ccco1	PNC inhibitor inconclusive
COc1ccc(COC2OC[C@]3(C)[C@H]4C5=C(CN3C(=O)OC(C)(C)C)[C@H](C)C(CO)C(CO)C5CC[C@@H]24)cc1 (stereo not given in full)	none (no result: IMPase inh, PNC inhibitor)
